Experimental data as given in the supplement of paper PMC12297408.
Counter-ions that a name gives are not always drawn. About 40 (3%) of roughly 1,300 compounds showed activity. The list comes from a sample in which actives are over-represented; it also holds similar structures and randomly drawn compounds.

System: Plasmodium falciparum NF54/iGP1_RE9H ulg8 stage V gametocytes
Assay: gametocyte viability (luciferase signal relative to DMSO control) (% of DMSO control); higher = less gametocytocidal activity, active = 50 or less
Conditions: exposure time: 72 h
In short: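 Viability was calculated relative to the mean of DMSO vehicle wells on each plate. Day-12 stage V gametocytes of line NF54/iGP1_RE9Hulg8 (~2.5% gametocytemia, 3% hematocrit, 0.5% Albumax II medium) were exposed in 96-well plates to compounds at final 10 µM or 1 µM, one well each, for 72 h at 37 °C. Luminescence was then read on an IVIS Lumina II after D-luciferin addition.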

Compound | gametocyte viability (concentration: 1 µM) | gametocyte viability (concentration: 10 µM)
Nc1c2ccccc2nc2ccccc12 [Aminacrine] | 85.8 (inactive) | 81.4 (inactive)
O=C1c2cccc3c2[C@H](CCC3)CN1[C@@H]1CN2CCC1CC2 [Palonosetron hydrochloride] | 85.5 (inactive) | 81.6 (inactive)
CN1CCN(CC(=O)N2c3ccccc3C(=O)Nc3cccnc32)CC1 [Pirenzepine dihydrochloride] | 86.5 (inactive) | 83.3 (inactive)
O=C1C(=O)c2ccccc2C(O)=C1C1CCC(c2ccc(Cl)cc2)CC1 (configuration not stated) [Atovaquone] | 91.4 (inactive) | 99.6 (inactive)
COc1ccccc1N1CCN(CCCCNC(=O)c2ccc3ccccc3c2)CC1 | 82.8 (inactive) | 73.7 (inactive)
CO[C@@]1(NC(=O)Cc2cccs2)C(=O)N2C(C(=O)O)=C(COC(N)=O)CS[C@@H]21 [Cefoxitin sodium salt] | 85.9 (inactive) | 81.1 (inactive)
CC(C)(C)NC(=O)[C@@H]1CN(Cc2cccnc2)CCN1C[C@@H](O)C[C@@H](Cc1ccccc1)C(=O)N[C@H]1c2ccccc2C[C@H]1O [Indinavir sulfate] | 67 (inactive) | 40 (active)
O=C1CN(/N=C/c2ccc([N+](=O)[O-])o2)C(=O)N1 [Nitrofurantoin] | 83.4 (inactive) | 82.5 (inactive)
CCOC(=O)O[C@]1(C(=O)OCCl)CC[C@H]2[C@@H]3CCC4=CC(=O)C=C[C@]4(C)[C@H]3[C@@H](O)C[C@@]21C [Loteprednol etabonate] | 88.2 (inactive) | 85 (inactive)
O=C1c2c(O)ccc(O)c2C(=O)c2c(NCCNCCO)ccc(NCCNCCO)c21 [Mitoxantrone dihydrochloride] | 86.2 (inactive) | 12.9 (active)
CN1CCC(=C2c3ccccc3CC(=O)c3sccc32)CC1 [Ketotifen fumarate] | 79.5 (inactive) | 84.2 (inactive)
O=C1NCCN1CCN1CCC(c2cn(-c3ccc(F)cc3)c3ccc(Cl)cc23)CC1 [Sertindole] | 97.7 (inactive) | 82.3 (inactive)
Cc1ccc(C)c(OCCCC(C)(C)C(=O)O)c1 [Gemfibrozil] | 86.7 (inactive) | 88.3 (inactive)
CN(C)CCOC(C)(c1ccccc1)c1ccccn1 (configuration not stated) [Doxylamine succinate] | 87.8 (inactive) | 87.7 (inactive)
CCCCC1C(=O)N(c2ccccc2)N(c2ccccc2)C1=O [Phenylbutazone] | 91 (inactive) | 85.4 (inactive)
CC(C)NC[C@@H](O)COc1cccc2ccccc12 [(R)-Propranolol hydrochloride] | 93.4 (inactive) | 89 (inactive)
O=C1CC2(CCCC2)CC(=O)N1CCCCN1CCN(c2ncccn2)CC1 [Buspirone hydrochloride] | 83.9 (inactive) | 65.7 (inactive)
CC(=O)N(O)CCCCCNC(=O)CCC(=O)N(O)CCCCCNC(=O)CCC(=O)N(O)CCCCCN [Deferoxamine mesylate] | 90.6 (inactive) | 82.7 (inactive)
CC(C)Nc1cccnc1N1CCN(C(=O)c2cc3cc(NS(C)(=O)=O)ccc3[nH]2)CC1 [Delavirdine] | 92.5 (inactive) | 95.8 (inactive)

Compound | gametocyte viability (concentration: 1 µM) | gametocyte viability (concentration: 10 µM)
Cc1cc(NC(=O)C2=C(O)c3ccccc3S(=O)(=O)N2C)no1 [Isoxicam] | 82.8 (inactive) | 81.8 (inactive)
CCCNCC(O)COc1ccccc1C(=O)CCc1ccccc1 (configuration not stated) [Propafenone hydrochloride] | 81.6 (inactive) | 75.7 (inactive)
Cc1ncc(C[n+]2csc(CCO)c2C)c(N)n1 [Thiamine hydrochloride] | 94 (inactive) | 89.4 (inactive)
Nc1ccc(S(=O)(=O)Nc2nccs2)cc1 [Sulfathiazole] | 96.7 (inactive) | 91.9 (inactive)
CCOC(=O)O[C@]1(C(=O)COC(=O)CC)CC[C@H]2[C@@H]3CCC4=CC(=O)C=C[C@]4(C)[C@H]3[C@@H](O)C[C@@]21C [Prednicarbate] | 91.7 (inactive) | 90.6 (inactive)
CC1=C(CC(=O)O)c2cc(F)ccc2/C1=C\c1ccc([S+](C)[O-])cc1 (configuration not stated) [Sulindac] | 88.6 (inactive) | 82.7 (inactive)
CC(C)(S)[C@@H](N)C(=O)O [Penicillamine] | 92.4 (inactive) | 93.1 (inactive)
CCOC(=O)C1=C[C@]2(CC)CCCN3CCc4c(n1c1ccccc41)[C@@H]32 [Vinpocetine] | 86.2 (inactive) | 87.6 (inactive)
CN(C)c1ccc(O)c2c1C[C@H]1C[C@H]3[C@H](N(C)C)C(=O)C(C(N)=O)=C(O)[C@@]3(O)C(=O)C1=C2O [Minocycline hydrochloride] | 83.1 (inactive) | 83.3 (inactive)
CN1CCc2c(c3ccccc3n2Cc2ccccc2)C1 [Mebhydroline 1,5-naphtalenedisulfonate] | 88.8 (inactive) | 83.3 (inactive)
N=C(N)NC(=N)NCCc1ccccc1 [Phenformin hydrochloride] | 83.8 (inactive) | 83.6 (inactive)
CC(C)(C)CC(C)(C)c1ccc(OCCOCC[N+](C)(C)Cc2ccccc2)cc1 [Benzethonium chloride] | 82.1 (inactive) | 9.32 (active)
C=C1C[C@H]2[C@@H]3C=C(C)C4=CC(=O)CC[C@]4(C)[C@H]3CC[C@]2(C)[C@@]1(OC(C)=O)C(C)=O [Melengestrol acetate] | 85.4 (inactive) | 87.2 (inactive)
NC(=O)c1ccc[n+]([C@@H]2O[C@H](COP(=O)([O-])OP(=O)(O)OC[C@H]3O[C@@H](n4cnc5c(N)ncnc54)[C@H](O)[C@@H]3O)[C@@H](O)[C@H]2O)c1 [Nadide] | 85.3 (inactive) | 79.3 (inactive)
NC[C@@H]1O[C@H](O[C@H]2[C@@H](O)[C@H](O[C@@H]3[C@@H](O)[C@H](N)C[C@H](N)[C@H]3O[C@H]3O[C@H](CN)[C@@H](O)[C@H](O)[C@H]3N)O[C@@H]2CO)[C@H](N)[C@@H](O)[C@@H]1O [Neomycin sulfate] | 81.7 (inactive) | 84.7 (inactive)
COc1cccc2c1C(=O)c1c(O)c3c(c(O)c1C2=O)C[C@@](O)(C(=O)CO)C[C@@H]3O[C@H]1C[C@H](N)[C@H](O)[C@H](C)O1 [Doxorubicin hydrochloride] | 64.5 (inactive) | 19 (active)
CCCCCCC[N+](CC)(CC)CCCCc1ccc(Cl)cc1 [Clofilium tosylate] | 97.3 (inactive) | 47.8 (active)
CCN(CCCc1ccccc1)CCCc1ccccc1 [Alverine citrate salt] | 82.3 (inactive) | 82 (inactive)
CC(C)NC(=N)NC(=N)Nc1ccc(Cl)cc1 [Proguanil hydrochloride] | 100 (inactive) | 106 (inactive)

Compound | gametocyte viability (concentration: 1 µM) | gametocyte viability (concentration: 10 µM)
Cc1c(-c2ccccc2)oc2c(C(=O)OCCN3CCCCC3)cccc2c1=O [Flavoxate hydrochloride] | 92 (inactive) | 87 (inactive)
C#Cc1cccc(Nc2ncnc3cc(OCCOC)c(OCCOC)cc23)c1 [Erlotinib] | 70.7 (inactive) | 37.2 (active)
N/C(=N\C(=O)c1nc(Cl)c(N)nc1N)NCc1ccccc1 [Benzamil hydrochloride] | 88.7 (inactive) | 81.1 (inactive)
CN(C)CCN1C(=O)c2ccccc2N(C)c2ccccc21 [Dibenzepine hydrochloride] | 84.8 (inactive) | 91.3 (inactive)
NNc1nncc2ccccc12 [Hydralazine hydrochloride] | 94.8 (inactive) | 12.8 (active)
CSc1ccc2c(c1)N(CCC1CCCCN1C)c1ccccc1S2 (configuration not stated) [Thioridazine hydrochloride] | 87.7 (inactive) | 30.1 (active)
COc1cc(C(=O)OCCCN2CCCN(CCCOC(=O)c3cc(OC)c(OC)c(OC)c3)CC2)cc(OC)c1OC [Dilazep dihydrochloride] | 85.4 (inactive) | 94.7 (inactive)
Cc1cc(C(=O)NNCc2ccccc2)no1 [Isocarboxazid] | 98.7 (inactive) | 85 (inactive)
CN(C)CCOC1=Cc2ccccc2Sc2ccc(Cl)cc21 [Zotepine] | 91.1 (inactive) | 86 (inactive)
Nc1nc(CC(=O)Nc2ccc(CCNC[C@H](O)c3ccccc3)cc2)cs1 [Mirabegron] | 91.9 (inactive) | 90.8 (inactive)
CCN1CCN(C(=O)N[C@@H](C(=O)N[C@@H]2C(=O)N3C(C(=O)O)=C(CSc4nnnn4C)CS[C@H]23)c2ccc(O)cc2)C(=O)C1=O [Cefoperazone dihydrate] | 79.3 (inactive) | 83.8 (inactive)
COc1ccc(CN(CCN(C)C)c2ccccn2)cc1 [Pyrilamine maleate] | 90.9 (inactive) | 100 (inactive)
CC1(C)O[C@@H]2C[C@H]3[C@@H]4C[C@H](F)C5=CC(=O)C=C[C@]5(C)[C@@]4(F)[C@@H](O)C[C@]3(C)[C@]2(C(=O)CO)O1 [Fluocinolone acetonide] | 83.3 (inactive) | 83.3 (inactive)
Cc1scc2c1N(C(=O)CN1CCN(C)CC1)c1ccccc1NC2=O [Telenzepine dihydrochloride] | 97.8 (inactive) | 96.3 (inactive)
CCCCC(CC)CNC(=N)NC(=N)NCCCCCCNC(=N)NC(=N)NCC(CC)CCCC (configuration not stated) [Alexidine dihydrochloride] | 36.2 (active) | 0.515 (active)
Cc1cc(-n2c(=O)[nH]c(=O)n(C)c2=O)ccc1Oc1ccc(SC(F)(F)F)cc1 [Toltrazuril] | 86.4 (inactive) | 84.2 (inactive)
Oc1c(Cl)cc(Cl)c2cccnc12 [Chloroxine] | 83.4 (inactive) | 84.2 (inactive)
O=C(O)CN(CCN(CC(=O)O)CC(=O)O)CCN(CC(=O)O)CC(=O)O [Pentetic acid] | 101 (inactive) | 101 (inactive)
